High-throughput results (PubChem BioAssay)
CYP2C9 act: human CYP2C9 activators, primary screen, biochemical, luminescence; Cytochrome P450 2C9 (Homo sapiens), P11712; recombinant CYP2C9, luciferin-H conversion; hits give high values; factor 1 = untreated enzyme, 0 = blocked; activation factor at 5 µM; 1.4% of 96,000 active;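 active means activation factor of 2 or more for CYP2C9 at a 5 µM dose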;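 further: 0 = sulfaphenazole-blocked wells and 1 = vehicle-only wells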
Target sequence (P11712 whole entry, looked up): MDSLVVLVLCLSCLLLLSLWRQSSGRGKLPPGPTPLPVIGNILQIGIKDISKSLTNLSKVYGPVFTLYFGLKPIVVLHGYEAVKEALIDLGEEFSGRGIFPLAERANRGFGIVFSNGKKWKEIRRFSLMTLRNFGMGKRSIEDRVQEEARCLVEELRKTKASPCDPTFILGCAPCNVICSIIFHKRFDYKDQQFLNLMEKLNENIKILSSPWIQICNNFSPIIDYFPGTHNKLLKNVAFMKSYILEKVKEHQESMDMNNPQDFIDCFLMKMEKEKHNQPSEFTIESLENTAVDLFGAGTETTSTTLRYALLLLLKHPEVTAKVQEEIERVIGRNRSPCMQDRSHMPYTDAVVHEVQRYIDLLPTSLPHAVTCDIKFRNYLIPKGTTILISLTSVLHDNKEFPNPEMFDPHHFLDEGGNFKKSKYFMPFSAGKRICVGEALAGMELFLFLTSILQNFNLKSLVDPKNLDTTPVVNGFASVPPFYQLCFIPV
CYP2C9 inhib: blockers of cytochrome P450 2C9 activity – biochemical, luminescence, ADME assay, primary screen; AID 777, 2007; inhibition, % at 5 µM; P11712; 20% of 96,000 active; CYP2C9 Supersomes, luciferin-H conversion;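 active means blocking of liver enzyme CYP2C9 beyond about 50% at 5 µM, limit read from the data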
Cav32 inh: Cav3.2 calcium influx blockers – cell-based, Fluo-4 calcium fluorescence, FDSS, MLSMR library, primary screen. Voltage-dependent T-type calcium channel subunit alpha-1H (Homo sapiens), O95180. 4% of 100,000 active. Cav3.2-expressing cells; hits give low values. B-score at 10 µM;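 active means single-dose well whose peak fluorescence ratio is a statistical outlier from its plate by either plate-standardised score or position-corrected B-score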
CYP2C19 activ: human CYP2C19 activators, primary screen, biochemical, luminescence. Cytochrome P450 2C19 (Homo sapiens), P33261. recombinant CYP2C19, luciferin-H EGE luminescence; hits give high values; 0 = fully inhibited enzyme, 1 = untreated enzyme. activation factor at 5 µM. 96,000 tested, under 10 active;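 active means activation factor of at least 2 at 5 µM in the primary screen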;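 further: 0 = wells with 2.5 mM tranylcypromine and 1 = vehicle-only wells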
CYP2C19 inh: blockers of cytochrome P450 2C19 activity – biochemical, luminescence, ADME assay, primary screen; P33261; CYP2C19 Supersomes, luciferin-H EGE luminescence, 30 min; inhibition, % at 5 µM; 21% of 96,000 active; AID 778, 2007;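 active means CYP2C19 inhibition above a set limit at 5 µM in the primary screen, cut at about 50% in these data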;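 further: plate controls were negative control wells for no effect and 2.5 mM tranylcypromine positive control for full effect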
Numbers without * were called inactive; x = no result shown. Hits are enriched below; roughly 27% of the tested compounds scored in any of these assays.

SMILES	CYP2C9 act	CYP2C9 inhib	Cav32 inh	CYP2C19 activ	CYP2C19 inh
Nc1cc(C2CCCC2)nn1-c1ccccc1	0.7	35	1.3	0.1	92*
CCC(=O)OCC(=O)c1c(N)n(Cc2ccccc2)c(=O)n(C)c1=O	0.6	42	0.36	0.3	66*
O=C(NCCO)C(F)(F)C(F)(F)C(F)(F)OC(F)(C(=O)NCCO)C(F)(F)F (centres undefined)	0.6	38	2.3	1	2
Cc1cccc(NC(=O)CN2C(=O)NC(C)(c3ccc4c(c3)OCO4)C2=O)c1 (centres undefined)	0.3	67*	-1.8	0.7	27
CCN(CC)c1ccc(C(=S)N2CCN(c3ccccc3)CC2)cc1	1	2	-2	0.8	24
O=C(c1cc(-c2ccccc2)nc2ccccc12)N1N=C(C(F)F)CC1(O)C(F)F (centres undefined)	0	100*	-0.61	0.2	82*
CCN(CC)C(=S)SCC(=O)Nc1ccc(F)cc1	0.9	8	1.1	0.6	37
CCOc1cc(CNc2ncc(-c3ccc(OC)cc3)n2C)ccc1O	0.5	47	0.87	0.4	59*
Cn1cccc1-c1nc2ccc(NC(=O)c3cccs3)cc2[nH]1	0.2	78*	-1.6	0.3	73*
COc1ccc(OC)c(S(=O)(=O)N(C)CC(=O)N2CCc3ccccc3C2)c1	0.2	80*	0.88	0.3	68*
Cc1occc1C(=O)NNC(=O)C(c1ccccc1)c1ccccc1	0.6	41	0.12	0.8	20
COC(=O)c1c(C)oc2ccc(NS(=O)(=O)c3cccs3)cc12	0.1	92*	-4.9*	0	97*
CCOc1cccc(-c2nn3c(-c4ccco4)nnc3s2)c1	0.9	6	0.37	0.9	14
CCc1cccc(OCCOCCN2CCCC2)c1	0.9	12	0.64	0.9	9
c1ccc(N2CCN(c3ccccc3)C2c2ccncc2)cc1	0.1	90*	-2.2	0.1	87*
O=C(COc1cccc2ccccc12)NNC(=O)C1CCCO1 (centres undefined)	1.9	-86	-0.9	0.9	11
COCCOC(=O)C1=C(C)NC2=C(C(=O)CC(c3cccs3)C2)C1c1ccsc1 (centres undefined)	0.4	60*	1.5	0.4	58*
CCOC(=O)C1=C(C)N=C2SC(C)C(=O)N2C1/C=C/c1ccccc1OC (centres undefined)	0.2	80*	-5.2*	0.5	49
COc1ccc(C(=O)CSC2=C(C#N)C3(CCCCC3)C(C#N)=C(N)N2)cc1	0	98*	-0.65	0	100*
CC1CCCN(Cc2nc3c(c(=O)n(C)c(=O)n3C)n2CCc2ccccc2)C1 (centres undefined)	0.9	9	-2.9	0.9	6
Cc1c(Br)c([N+](=O)[O-])nn1CC(=O)NCc1cccs1	1.1	-9	x	0.8	23
Cc1cnc(C(=O)OCC(=O)N2c3ccccc3NC(=O)C2(C)C)cn1	1	-3	-0.27	1	-2
N#C/C=C(/N)N1CCN(c2ccc(Cl)c(Cl)c2)CC1	0.7	28	0.0057	0.7	33
c1ccc(-c2ccc(-n3ccnc3)cc2)cc1	0.1	90*	-0.31	0	99*
COc1ccc(S(=O)(=O)Cc2ccc(C(=O)NC3CCCC3)o2)cc1	0.7	31	0.36	1	-2
SMILES	CYP2C9 act	CYP2C9 inhib	Cav32 inh	CYP2C19 activ	CYP2C19 inh
Cc1cc(C)nc(SCC(=O)N/N=C/c2cccn2-c2ccc(O)cc2)n1	0.5	55*	-0.47	0.8	17
CSCCC(NC(=O)c1ccco1)C(=O)OC(C)C(=O)NC(=O)NC1CCCCC1 (centres undefined)	0.3	65*	-2	0.7	31
CCCC(=N)C1=C(O)CC(CC(C)SCC)CC1=O (centres undefined)	0.3	66*	1.5	0.2	82*
COc1cc(C=O)c(Br)cc1OCc1ccc(C)cc1	0.9	15	-1.1	0.6	40
CC(C)Cn1c(C(C)C)nc([N+](=O)[O-])c1S(=O)(=O)c1ccc(F)cc1	0.9	13	-3.2	0.3	66*
C[C@@H]1C=C(C(=O)O)O[C@H](OCc2ccc(CO)cc2)C1	x	x	0.84	x	x
Cc1ccc(Cl)cc1N1CCN(C(=O)C2CCN(c3nnc(-n4cccc4)s3)CC2)CC1	0.1	85*	-8.2*	0.6	38
CCOC(=O)C(C)Sc1nc(-c2cccs2)ccc1C#N (centres undefined)	0	96*	-1.4	0.1	91*
CCC(C)C1C(C#N)=C(N)Oc2n[nH]c(C)c21 (centres undefined)	x	x	0.085	x	x
